Assay outcomes from PubChem BioAssay.
This is a sample that favours compounds with a hit; in the whole collection about 3.5% have one here.
TEAD-YAP inh – TEAD-YAP interaction inhibition; HEK-TIYL cells, TEAD-Gal4/YAP UAS-luciferase luminescence; inhibition, % at 9.12 µM; 640,000 tested, 1.4% active; in the data active = inhibition above about 32%;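 note: 0% = median of test compound wells and 100% = reference inhibitor wells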
MITF primary – inhibitors of human MITF | O75030 | AlphaScreen MITF homodimerization, bead proximity signal | inhibition, % at 2.6 µM | 650,000 tested, 0.91% active; in the data active = inhibition above about 50%;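 note: 0% = vehicle wells with protein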
FBW7 activator – human FBW7 E3 ligase activation, primary screen; Q969H0; AID 1259310; normalized activity (activation), % at 26.1 µM; 650,000 tested, 0.13% active; AlphaScreen FBW7–phospho-cyclin E peptide binding, activator screen; in the data active = normalized activity above about 1.9%;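 note: purified mutant Fbw7 with reduced substrate affinity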
Target sequence (Q969H0 whole entry, looked up): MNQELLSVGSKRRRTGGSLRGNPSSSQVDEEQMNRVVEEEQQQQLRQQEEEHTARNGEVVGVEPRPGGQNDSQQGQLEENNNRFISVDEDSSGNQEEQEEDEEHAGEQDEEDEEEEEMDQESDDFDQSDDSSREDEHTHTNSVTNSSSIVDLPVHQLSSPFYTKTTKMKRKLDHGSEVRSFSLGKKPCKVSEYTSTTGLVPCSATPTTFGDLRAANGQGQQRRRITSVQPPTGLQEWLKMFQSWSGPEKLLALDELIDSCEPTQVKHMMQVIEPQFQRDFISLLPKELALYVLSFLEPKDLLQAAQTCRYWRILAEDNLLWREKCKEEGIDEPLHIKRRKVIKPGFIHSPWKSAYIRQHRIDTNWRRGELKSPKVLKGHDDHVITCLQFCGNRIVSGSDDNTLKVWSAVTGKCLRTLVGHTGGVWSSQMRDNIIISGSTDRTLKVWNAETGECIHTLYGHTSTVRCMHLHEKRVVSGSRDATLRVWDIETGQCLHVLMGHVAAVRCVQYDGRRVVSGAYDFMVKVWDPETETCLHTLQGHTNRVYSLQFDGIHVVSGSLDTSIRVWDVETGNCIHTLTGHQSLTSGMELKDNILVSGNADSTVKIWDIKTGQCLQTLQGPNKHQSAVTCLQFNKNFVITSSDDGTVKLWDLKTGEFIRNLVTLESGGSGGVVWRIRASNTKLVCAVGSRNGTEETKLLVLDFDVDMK
GPR151 ag – activates the human receptor GPR151 | 650,000 tested, 1% active | Q8TDV0 | PathHunter beta-arrestin GPR151 cells, luminescence | AID 1508602 | activation, % at 11.2 µM; in the data active = activation above about 4.9%;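 note: 0% = median of compound wells and 100% = cells with positive control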
* = called active by the depositor.

SMILES | TEAD-YAP inh | MITF primary | FBW7 activator | GPR151 ag
COc1cccc2c(NC(=O)c3cccnc3)c(C(=O)c3ccc(Cl)cc3)oc12 | -3 | -9 | 0 | 1
COc1cc(NC(=O)c2cccc(-c3cccc(C(C)=O)c3)c2)cc(OC)c1OC | 30 | -2 | 0 | 3
CNC(=O)/C(C#N)=C/c1c(Oc2cc(C)cc(C)c2)nc2ccccn2c1=O | 32* | 18 | 0 | -6
COc1cccc(NS(=O)(=O)c2cnc[nH]2)c1 | 1 | 11 | 0 | 2
CCN(CC)c1cc(-c2ccccc2F)nc(-c2ccccn2)n1 | 50* | 8 | 0 | 1
O=c1[nH]c(O)c(N=Nc2ccc3c(c2)OCO3)c(=O)[nH]1 | -8 | 7 | 0 | -8
CNC(=O)c1ccccc1Nc1cc(Nc2ccc(C(=O)N3CCOCC3)cn2)ncc1C(F)(F)F | 86* | -4 | 0 | -1
O=C1CCCN1Cc1cc(Cl)c2cccnc2c1O | 9 | 64* | 0 | 1
CN(C)CCN(C)Cc1ccc(N(C)C)cc1 | 13 | 45 | 0 | 1
CCc1ccc2c(c1)/C(=c1/sc3n(c1=O)CN(c1cccc(C(=O)O)c1)CN=3)C(=O)N2 | -1 | 3 | 3.9* | -1
CN(c1ccc(C(=O)Nc2ccccc2)cc1)S(=O)(=O)c1ccccc1 | -15 | -10 | 0 | 0
N#CCc1c(C#N)c(N)nc(N2CCN(CCO)CC2)c1C#N | -2 | -4 | 0 | 2
C/C(CC(=O)Nc1ccc(C)cc1)=N\NC(=O)c1cccc(O)c1 | 35* | 9 | 0 | -3
O=C(Nc1ccc(Cl)c(Cl)c1)c1ccc(F)c(S(=O)(=O)N2CCCc3ccccc32)c1 | 49* | -8 | 0 | -1
CCC(c1nnnn1C(C)(C)C)N(CCCO)Cc1cc2cc(C)ccc2[nH]c1=O (stereo not given) | 7 | 2 | 0 | 0
CC(=O)C1=C(O)C(=O)N(c2nnn(C)n2)C1c1cccs1 (stereo not given) | -1 | 5 | 3.6* | -1
CCOc1ccc(C2Nc3ccc(C(=O)c4ccccc4)cc3NC3=C2C(=O)CCC3)cc1 (stereo not given) | 47* | 17 | 0 | 2
O=C1CCCN1CCCNc1nc(NC2CC2)c2ncn(-c3ccsc3)c2n1 | 34* | 8 | 0 | 3
Cc1ccsc1/C=C1\N=C(c2cccc(Br)c2)OC1=O | 5 | 0 | 0 | 1
Cc1c(C(=O)N2CC(C)CC(C)C2)sc2ncn(Cc3cccc(F)c3)c(=O)c12 (stereo not given) | 7 | -7 | 0 | 0
Cc1ccc(C)c(-n2c(CNC(=O)c3cccs3)nnc2SCC(=O)N2N=C(c3cccs3)CC2c2ccc(F)cc2)c1 (stereo not given) | -5 | -2 | 0 | -1
CC(C)(C)c1csc(NC(=O)c2ccc(S(=O)(=O)N3CCOCC3)cc2)n1 | 36* | 17 | 0 | 2
CCNc1nc(NCc2ccccc2)c2ncn(-c3ccsc3)c2n1 | -13 | -3 | 0 | 1
O=C(Nc1nc2ccccc2[nH]1)c1ccccc1Cl | 83* | 3 | 0 | -11
CCC(Nc1ccc(Br)cc1)C(=O)N/N=C/c1cc([N+](=O)[O-])ccc1O (stereo not given) | 43* | 19 | 0 | 2
SMILES | TEAD-YAP inh | MITF primary | FBW7 activator | GPR151 ag
N[C@H](Cc1cccc(F)c1)c1nc2ccc(-c3cn[nH]c3)cc2c(=O)[nH]1 | 68* | 8 | -1 | 1
CCOc1ccc(/C=N/NC(=O)c2ccccc2NC(=O)c2ccc(OC)cc2)cc1 | 55* | -8 | 0 | 1
O=C(O)c1ccc2c(c1)C1C=CCC1C(c1ccccc1F)N2 (stereo not given) | 4 | 56* | 0 | 0
O=C1CC(C23CC4CC(CC(C4)C2)C3)=NN1c1ccccc1 | 33* | 15 | 0 | 2
COc1ccc(CN2CCC(N3CCCCC3)CC2)c(OC)c1 | 1 | 25 | 0 | -1
CC(=O)c1cccc(-c2nc(NC3CCN(Cc4ccccc4)CC3)c3ncn(C(C)C)c3n2)c1 | 73* | -3 | 0 | 1
CC1CCCC(NC(=O)C2N(C3CCCCC3C)C(=O)C3C(C(=O)Nc4ccc(Cl)cc4)C4C=CC32O4)C1C (stereo not given) | -1 | 14 | 0 | -2
O=C(NNC(=S)NC(=O)C(c1ccccc1)c1ccccc1)c1ccccc1O | 86* | 23 | -2 | 0
Cc1ccc(-c2[nH]ncc2CN(C)CC2COCCO2)cc1C (stereo not given) | 9 | 11 | 0 | -1
COc1cccc(C(=O)Nc2noc3ccccc23)c1 | 57* | -9 | 0 | -9
COc1ccc(C(=O)CC2(O)C(=O)N(CC(N)=O)c3ccccc32)c(OC)c1 (stereo not given) | -5 | 6 | 0 | 1
O=C(c1ccc(S(=O)(=O)N2CCCC2)cc1)N1CCN(C/C=C/c2ccccc2)CC1 | 5 | 3 | 0 | 0
COc1ccc(NC(=S)Nc2cccc([N+](=O)[O-])c2)cc1 | -1 | 16 | 0 | -1
COc1ccc2ccccc2c1CN1CCN(C(=O)c2cccnc2)CC1 | 0 | 50 | 0 | -1
Cc1ccccc1OCC(=O)Nc1ccc(Oc2ccc3c(c2)C(=O)NC3=O)cc1 | 52* | 11 | 0 | 1
COc1ccccc1N1CCN(CCCNC(=O)Nc2ccc(Br)cc2)CC1 | 3 | -12 | 2.9* | -1
Oc1c(Br)cc(CN2CCOCC2)c2cccnc12 | 75* | 102* | -1 | 0
CCOc1ccc(S(=O)(=O)N(CC(=O)Nc2ccccc2F)c2ccc(F)cc2)cc1 | -2 | -2 | 0 | 0
CC(C)(C)C1CCc2c(sc(NC(=O)c3cccc(Cl)c3)c2C(=O)O)C1 (stereo not given) | 53* | 9 | 0 | -2
O=P(CCO)(c1ccccc1)c1ccccc1 | 1 | 17 | 0 | -2
CC[n+]1c(/C=C(/C)OC)sc2ccccc21 | 33* | 3 | 0 | -1
FC(F)(F)c1ccc(-c2ncc(-c3cnccn3)c(-c3ccncc3)n2)cn1 | 1 | 22 | 0 | 0
COc1ccc(Nc2nc3nonc3nc2N/N=C(\C)c2nonc2C)cc1 | 52* | 4 | 0 | 1
COc1ccc2c(c1)CC(c1cnc3ccc(-c4cn[nH]c4)cc3n1)CO2 (stereo not given) | 33* | 11 | 1 | 0
O=C1CCCN1CCCNc1nc(Nc2ccccn2)nc2c1ncn2-c1ccsc1 | 53* | -12 | 0 | 2
CCOC(=O)N1CCC(NC(=O)C2CC23CCN(Cc2ccsc2)CC3)CC1 (stereo not given) | -15 | 0 | 0 | 0
COc1cccc(CN2CCC(C(=O)N3CCc4ccccc4C3)CC2)c1O | 1 | 51* | 1 | 1
O=c1c(=NNc2nn[nH]n2)c(=O)c2ccccc12 | 98* | 5 | -1 | 0
CCCOC(=O)C1=C(C)NC2=C(C(=O)CC(c3ccc(OC)c(OC)c3)C2)C1c1ccccc1F (stereo not given) | 41* | -11 | 0 | 3
Nc1c(C(=O)Nc2ccc(Oc3ccccc3)cc2)sc2nc3c(cc12)C(=O)CCC3 | 37* | 25 | 0 | 0
